# Measurements published in PubChem BioAssay (NCATS).
# Inconclusive results are not listed. The source made the active and inactive calls. The call rests on the fitted dose curve; in most records, active means well fitted activation curve with a large enough effect in the main read-out, with a control signal flat (not every such curve was filed as active); inconclusive means small, poorly fitted or top-dose-only effect, or effect the other way, or a change in a side signal; inactive means flat fitted curve, though single readings scatter. Starred links: 1 amine or outer side, 2 acyl side, 3 side chain; linkers in the order of their positions; H or OH if unused. Positions of bridges follow the written chain, without caps; N, C: chain ends. Bridge positions count the residues as written; N and C are the ends. Non-standard residues stand in square brackets, D forms with d. Square brackets hold non-standard residues; d marks the D form. Residues, ends and D or L forms follow the SMILES beside them. Peptide text beside a SMILES is read from it. * marks the point of attachment. *: point of attachment. Ileψ(thiazoline)Cys = CC[C@H](C)[C@H](N)C1=N[C@H](C(=O)*)CS1; X1 = NC1=N[C@@H](O)C[C@@H]([C@@H](N[*:1])C(=O)[*:2])N1; ΔAla(Z-3-ureido) = NC(=O)N/C=C(\N)C(=O)O; d(aIle) = CC[C@H](C)[C@@H](N)C(=O)O; β3hOrn = NCCC[C@H](N)CC(=O)*; dOrn = NCCC[C@@H](N)C(=O)O; Dap = NC[C@H](N)C(=O)O
# Target: 3',5'-cyclic-AMP phosphodiesterase 4B (Homo sapiens) (UniProt Q07343)
# Assay: qHTS Assay for Inhibitors of PDE-IV (AID 607); further: % of control where 0% means no effect
# Details: HEK293 ACTOne CNG channel cells, membrane potential fluorescence; series mostly up to 22.9 µM; activation (PDE inhibition): at the top concentration
# Procedure, shortened: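 The readout is membrane depolarisation from a cAMP-sensing CNG channel, detected with a potential dye at ex 535/em 590. Cells were HEK293-derived (endogenous PDE-IV) at 1000 cells/well, titrated up to 22.9 uM final.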
# Chain of 3',5'-cyclic-AMP phosphodiesterase 4B (Homo sapiens) (Q07343 whole entry, looked up): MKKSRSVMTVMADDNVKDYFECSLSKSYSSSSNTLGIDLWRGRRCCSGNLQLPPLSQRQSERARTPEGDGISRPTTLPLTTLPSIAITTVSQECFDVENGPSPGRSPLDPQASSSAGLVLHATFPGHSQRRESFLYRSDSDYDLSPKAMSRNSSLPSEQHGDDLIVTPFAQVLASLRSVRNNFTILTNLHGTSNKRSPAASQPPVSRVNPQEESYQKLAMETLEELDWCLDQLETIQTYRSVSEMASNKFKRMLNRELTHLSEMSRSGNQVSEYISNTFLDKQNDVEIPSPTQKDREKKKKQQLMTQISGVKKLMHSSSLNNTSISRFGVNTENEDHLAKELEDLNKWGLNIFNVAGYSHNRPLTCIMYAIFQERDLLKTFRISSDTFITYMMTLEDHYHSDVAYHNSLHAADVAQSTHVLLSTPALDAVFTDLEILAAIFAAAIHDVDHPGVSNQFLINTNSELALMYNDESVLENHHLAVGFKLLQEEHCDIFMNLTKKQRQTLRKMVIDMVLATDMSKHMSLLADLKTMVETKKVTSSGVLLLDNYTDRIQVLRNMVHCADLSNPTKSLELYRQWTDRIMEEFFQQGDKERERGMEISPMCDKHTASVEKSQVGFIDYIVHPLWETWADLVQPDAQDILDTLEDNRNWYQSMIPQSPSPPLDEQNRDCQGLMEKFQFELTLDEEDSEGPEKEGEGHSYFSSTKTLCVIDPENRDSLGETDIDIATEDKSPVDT
row,SMILES,activation (PDE inhibition)
1,CC[C@]1(c2ccccc2)NC(=O)N(C)C1=O,-14.1% (inactive)
2,C[C@H](CCC(=O)O)[C@H]1CC[C@@H]2[C@@H]3[C@@H](O)C[C@H]4C[C@@H](O)CC[C@@]4(C)[C@H]3CC[C@@]21C,-2.48% (inactive)
3,C=CCO[C@@H](Cn1ccnc1)c1ccc(Cl)cc1Cl,8.8% (inactive)
4,CC(C)(CO)[C@H](O)C(=O)NCCC(=O)O,17.5% (inactive)
5,C[N+]1(C)CC[C@@H](OC(=O)[C@@](O)(c2ccccc2)C2CCCC2)C1,9.02% (inactive)
6,O=C(O)c1cc2ccccc2c(Cc2cc3ccccc3c(C(=O)O)c2O)c1O (tested in a mixture with another compound),13.5% (inactive)
7,CCC(=O)OCC(=O)[C@@]1(OC(=O)CC)[C@H](C)C[C@@H]2[C@@H]3[C@H]([C@@H](O)C[C@@]21C)[C@]1(C)C=CC(=O)C=C1C[C@@H]3Cl,-10.6% (inactive)
8,NCCC[C@H](N)CC(=O)N[C@H]1CNC(=O)[C@@H]([C@@H]2C[C@H](O)N=C(N)N2)NC(=O)/C(=C/NC(N)=O)NC(=O)[C@@H](CO)NC(=O)[C@@H](CO)NC1=O (β3hOrn-[Dap][dS][dS][ΔAla(Z-3-ureido)][X1]; lactam 1-C),10.7% (inactive)
9,CC1(C)[C@@H](OC(=O)CCC(=O)O)CC[C@@]2(C)[C@H]1CC[C@@]1(C)[C@H]2C(=O)C=C2[C@H]3C[C@](C)(C(=O)O)CC[C@]3(C)CC[C@@]21C,-1.35% (inactive)
10,CCOC(=O)O[C@@H](C)OC(=O)[C@@H]1N2C(=O)[C@@H](NC(=O)[C@@H](N)c3ccccc3)[C@H]2SC1(C)C,18.8% (inactive)
11,CC#C[C@@]1(O)CC[C@H]2[C@@H]3CCC4=CC(=O)CCC4=C3[C@H](c3ccc(N(C)C)cc3)C[C@]21C,-12.3% (inactive)
12,Cc1ccsc1/C=C\C1=NCCCN1C,-4.82% (inactive)
13,Cc1cccc(CN2CCN([C@@H](c3ccccc3)c3ccc(Cl)cc3)CC2)c1,-0.955% (inactive)
14,C[C@@H]1[C@H]2CC[C@@H]3[C@@H]4CC=C5C[C@@H](N(C)C)CC[C@]5(C)[C@@H]4CC[C@@]32CN1C,24.1% (inactive)
15,COc1ccc(CNc2ncncc2-c2ccccc2CN(C)C)c(OC)c1,9.02% (inactive)
16,Nc1nc(=S)c2ncn([C@H]3O[C@@H](CO)[C@@H](O)[C@@H]3O)c2[nH]1,2.04% (inactive)

row,SMILES,activation (PDE inhibition)
1,C#C[C@]1(O)CC[C@@H]2[C@H]3CCC4=CCCC[C@@H]4[C@@H]3CC[C@@]21C,29.3% (inactive)
2,CC[C@H](C)[C@H](N)C1=N[C@H](C(=O)N[C@@H](CC(C)C)C(=O)N[C@@H](CCC(=O)O)C(=O)N[C@@H](C(=O)N[C@H]2CCCCNC(=O)[C@@H](CC(N)=O)NC(=O)[C@@H](CC(=O)O)NC(=O)[C@@H](Cc3cnc[nH]3)NC(=O)[C@@H](Cc3ccccc3)NC(=O)[C@@H]([C@@H](C)CC)NC(=O)[C@@H](CCCN)NC2=O)[C@@H](C)CC)CS1 ({Ileψ(thiazoline)Cys}-LE[d(aIle)]K[dOrn][d(aIle)][dF][dH][dD][dN]; lactam 4-C),-9.25% (inactive)
3,CC1(C)S[C@@H]2[C@H](NC(=O)[C@@H](N)c3ccc(O)cc3)C(=O)N2[C@H]1C(=O)O,8.62% (inactive)
4,C[C@H](CCC(=O)O)[C@H]1CC[C@@H]2[C@H]3[C@@H](CC[C@@]21C)[C@]1(C)CC[C@H](O)C[C@@H]1C[C@@H]3O,14.5% (inactive)
5,O=C(O)[C@@H](O)[C@@H](O)[C@@H](O[C@H]1O[C@@H](CO)[C@@H](O)[C@@H](O)[C@@H]1O)[C@@H](O)CO,-11.6% (inactive)
6,O=C(N[C@@H](CO)[C@@H](O)c1ccc([N+](=O)[O-])cc1)C(Cl)Cl,8.92% (inactive)
7,CN1CCC2(CC1)CCN(C(=O)c1ccncc1)CC2,5.68% (inactive)
8,CN(C)CCO[C@@H](c1ccc(Cl)cc1)c1ccccn1,18.9% (inactive)
9,O=C(O)COCCN1CCN([C@@H](c2ccccc2)c2ccc(Cl)cc2)CC1,10% (inactive)
10,CC(=O)O[C@H]1C[C@H]2CC[C@@H]3[C@@H](CC[C@]4(C)[C@H](OC(C)=O)[C@H]([N+]5(C)CCCCC5)C[C@@H]34)[C@]2(C)C[C@H]1[N+]1(C)CCCCC1,4.45% (inactive)
11,CCN(CC)CCOC(=O)[C@@H](Cc1cccc2ccccc12)C[C@@H]1CCCO1,26.6% (inactive)
12,C[C@@H](CNC1CCCCC1)OC(=O)c1ccccc1,18.3% (inactive)
13,CC[C@H](CO)NCCN[C@@H](CC)CO,8.97% (inactive)
14,CC[N+]1(C)[C@@H]2CC[C@H]1CC(OC(=O)[C@H]1CC[C@@](C(=O)OC3C[C@H]4CC[C@@H](C3)[N+]4(C)CC)(c3ccccc3)c3ccccc31)C2 (some centres not stated),10.4% (inactive)
15,C[C@@]12C=CC(=O)C=C1CC[C@H]1[C@H]3CC[C@](O)(C(=O)CO)[C@]3(C)CC(=O)[C@@H]12,-7.84% (inactive)
16,CO[C@@H]1C=CO[C@]2(C)Oc3c(C)c(O)c4c(O)c(c(C=NN5CCN(C)CC5)c(O)c4c3C2=O)NC(=O)C(C)=CC=C[C@H](C)[C@H](O)[C@H](C)[C@H](O)[C@H](C)[C@H](OC(C)=O)[C@H]1C,-6.91% (inactive)
